# ChEMBL document CHEMBL2218924, “A broad activity screen in support of a chemogenomic map for kinase signalling research and drug discovery” (Biochem J, 2013)
# Experiments:
# [1] = target: T1, Ephrin type-A receptor 3 (Homo sapiens) (UniProt P29320); conditions: at 10 µM
# T1 sequence (whole entry): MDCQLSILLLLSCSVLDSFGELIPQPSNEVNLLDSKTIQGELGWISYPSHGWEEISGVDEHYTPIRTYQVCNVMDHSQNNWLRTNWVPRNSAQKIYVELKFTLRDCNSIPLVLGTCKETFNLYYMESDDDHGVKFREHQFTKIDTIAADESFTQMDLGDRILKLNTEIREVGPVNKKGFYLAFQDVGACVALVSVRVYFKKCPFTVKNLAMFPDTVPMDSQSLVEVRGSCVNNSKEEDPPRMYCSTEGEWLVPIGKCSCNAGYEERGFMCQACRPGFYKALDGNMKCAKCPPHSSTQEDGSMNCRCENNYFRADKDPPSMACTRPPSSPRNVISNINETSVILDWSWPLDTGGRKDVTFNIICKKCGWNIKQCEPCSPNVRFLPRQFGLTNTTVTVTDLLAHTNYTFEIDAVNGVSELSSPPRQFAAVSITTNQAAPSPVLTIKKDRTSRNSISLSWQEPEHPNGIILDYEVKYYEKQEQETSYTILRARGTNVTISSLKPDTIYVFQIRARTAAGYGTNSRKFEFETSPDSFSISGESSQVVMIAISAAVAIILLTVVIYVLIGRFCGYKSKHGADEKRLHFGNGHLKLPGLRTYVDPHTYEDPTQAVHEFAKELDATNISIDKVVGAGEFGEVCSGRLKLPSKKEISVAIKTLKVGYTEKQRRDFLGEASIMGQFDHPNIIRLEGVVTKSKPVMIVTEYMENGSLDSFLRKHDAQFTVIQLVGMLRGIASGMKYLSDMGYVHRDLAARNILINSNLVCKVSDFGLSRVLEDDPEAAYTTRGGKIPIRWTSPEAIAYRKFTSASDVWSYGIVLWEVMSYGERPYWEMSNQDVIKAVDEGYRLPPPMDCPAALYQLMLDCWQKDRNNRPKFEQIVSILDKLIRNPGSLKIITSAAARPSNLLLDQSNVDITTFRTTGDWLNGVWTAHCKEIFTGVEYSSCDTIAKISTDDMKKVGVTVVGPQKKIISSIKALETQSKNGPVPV
# [2] = target: Ephrin type-A receptor 4 (Homo sapiens) (UniProt P54764); conditions: at 1 µM
# Chain of Ephrin type-A receptor 4 (Homo sapiens) (P54764 whole entry): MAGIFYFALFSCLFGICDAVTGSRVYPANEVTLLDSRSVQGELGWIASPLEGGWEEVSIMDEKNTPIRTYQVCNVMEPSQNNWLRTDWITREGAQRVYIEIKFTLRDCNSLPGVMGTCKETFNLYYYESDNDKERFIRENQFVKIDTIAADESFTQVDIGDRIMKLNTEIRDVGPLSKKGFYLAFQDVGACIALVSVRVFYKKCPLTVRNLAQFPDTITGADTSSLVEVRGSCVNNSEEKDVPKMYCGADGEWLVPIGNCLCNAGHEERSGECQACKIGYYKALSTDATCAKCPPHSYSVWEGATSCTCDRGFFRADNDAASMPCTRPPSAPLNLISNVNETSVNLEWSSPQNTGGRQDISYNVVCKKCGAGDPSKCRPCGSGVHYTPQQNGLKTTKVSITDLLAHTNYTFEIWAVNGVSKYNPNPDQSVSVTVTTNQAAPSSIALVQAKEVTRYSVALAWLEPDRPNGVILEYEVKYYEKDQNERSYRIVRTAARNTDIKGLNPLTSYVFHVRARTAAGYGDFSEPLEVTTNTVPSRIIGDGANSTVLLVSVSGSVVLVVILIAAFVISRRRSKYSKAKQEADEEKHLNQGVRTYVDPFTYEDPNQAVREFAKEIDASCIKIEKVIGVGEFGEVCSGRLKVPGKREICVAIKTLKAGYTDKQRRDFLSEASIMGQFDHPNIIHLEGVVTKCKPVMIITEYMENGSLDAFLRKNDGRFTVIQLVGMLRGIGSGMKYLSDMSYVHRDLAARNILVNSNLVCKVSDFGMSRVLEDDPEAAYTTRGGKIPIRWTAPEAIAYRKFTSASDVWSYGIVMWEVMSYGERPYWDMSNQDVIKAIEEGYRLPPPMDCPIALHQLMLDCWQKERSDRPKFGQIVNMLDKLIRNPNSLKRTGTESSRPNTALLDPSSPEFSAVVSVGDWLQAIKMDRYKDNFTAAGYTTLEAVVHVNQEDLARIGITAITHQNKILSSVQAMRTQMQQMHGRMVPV
# [3] = target: Ephrin type-A receptor 4 (Homo sapiens) (UniProt P54764); conditions: at 10 µM
# [4] = target: Ephrin type-A receptor 5 (Homo sapiens) (UniProt P54756); conditions: at 1 µM
# Chain of Ephrin type-A receptor 5 (Homo sapiens) (P54756 whole entry): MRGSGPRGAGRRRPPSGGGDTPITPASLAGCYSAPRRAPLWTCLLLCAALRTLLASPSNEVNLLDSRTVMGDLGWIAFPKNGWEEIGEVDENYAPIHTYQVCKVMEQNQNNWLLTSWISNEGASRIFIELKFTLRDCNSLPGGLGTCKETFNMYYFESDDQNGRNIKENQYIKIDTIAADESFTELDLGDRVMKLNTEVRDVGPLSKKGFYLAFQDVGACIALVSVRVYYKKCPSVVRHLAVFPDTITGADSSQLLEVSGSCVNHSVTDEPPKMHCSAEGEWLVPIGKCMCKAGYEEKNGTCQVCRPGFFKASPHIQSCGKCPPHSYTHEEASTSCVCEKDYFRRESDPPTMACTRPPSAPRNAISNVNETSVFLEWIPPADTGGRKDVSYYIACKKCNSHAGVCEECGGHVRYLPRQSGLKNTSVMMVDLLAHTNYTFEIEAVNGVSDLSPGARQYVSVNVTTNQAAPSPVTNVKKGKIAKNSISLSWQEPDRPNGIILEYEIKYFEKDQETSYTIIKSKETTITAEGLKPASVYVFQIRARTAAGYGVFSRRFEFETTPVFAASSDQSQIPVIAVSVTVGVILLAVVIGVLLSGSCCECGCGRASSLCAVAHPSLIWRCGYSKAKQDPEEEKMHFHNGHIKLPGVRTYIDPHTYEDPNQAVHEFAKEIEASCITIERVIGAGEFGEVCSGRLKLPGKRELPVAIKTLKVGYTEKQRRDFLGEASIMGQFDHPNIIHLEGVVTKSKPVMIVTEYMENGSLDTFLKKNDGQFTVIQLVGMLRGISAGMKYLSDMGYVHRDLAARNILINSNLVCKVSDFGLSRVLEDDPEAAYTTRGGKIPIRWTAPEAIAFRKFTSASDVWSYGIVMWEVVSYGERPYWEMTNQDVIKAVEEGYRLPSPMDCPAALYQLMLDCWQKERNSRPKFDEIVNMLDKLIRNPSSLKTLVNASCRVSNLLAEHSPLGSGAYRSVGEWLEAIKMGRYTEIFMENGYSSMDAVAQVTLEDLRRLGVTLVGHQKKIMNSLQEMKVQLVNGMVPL
# [5] = target: Ephrin type-A receptor 5 (Homo sapiens) (UniProt P54756); conditions: at 10 µM
# [6] = target: Ephrin type-A receptor 7 (Homo sapiens) (UniProt Q15375); conditions: at 1 µM
# Chain of Ephrin type-A receptor 7 (Homo sapiens) (Q15375 28-998 limits assumed): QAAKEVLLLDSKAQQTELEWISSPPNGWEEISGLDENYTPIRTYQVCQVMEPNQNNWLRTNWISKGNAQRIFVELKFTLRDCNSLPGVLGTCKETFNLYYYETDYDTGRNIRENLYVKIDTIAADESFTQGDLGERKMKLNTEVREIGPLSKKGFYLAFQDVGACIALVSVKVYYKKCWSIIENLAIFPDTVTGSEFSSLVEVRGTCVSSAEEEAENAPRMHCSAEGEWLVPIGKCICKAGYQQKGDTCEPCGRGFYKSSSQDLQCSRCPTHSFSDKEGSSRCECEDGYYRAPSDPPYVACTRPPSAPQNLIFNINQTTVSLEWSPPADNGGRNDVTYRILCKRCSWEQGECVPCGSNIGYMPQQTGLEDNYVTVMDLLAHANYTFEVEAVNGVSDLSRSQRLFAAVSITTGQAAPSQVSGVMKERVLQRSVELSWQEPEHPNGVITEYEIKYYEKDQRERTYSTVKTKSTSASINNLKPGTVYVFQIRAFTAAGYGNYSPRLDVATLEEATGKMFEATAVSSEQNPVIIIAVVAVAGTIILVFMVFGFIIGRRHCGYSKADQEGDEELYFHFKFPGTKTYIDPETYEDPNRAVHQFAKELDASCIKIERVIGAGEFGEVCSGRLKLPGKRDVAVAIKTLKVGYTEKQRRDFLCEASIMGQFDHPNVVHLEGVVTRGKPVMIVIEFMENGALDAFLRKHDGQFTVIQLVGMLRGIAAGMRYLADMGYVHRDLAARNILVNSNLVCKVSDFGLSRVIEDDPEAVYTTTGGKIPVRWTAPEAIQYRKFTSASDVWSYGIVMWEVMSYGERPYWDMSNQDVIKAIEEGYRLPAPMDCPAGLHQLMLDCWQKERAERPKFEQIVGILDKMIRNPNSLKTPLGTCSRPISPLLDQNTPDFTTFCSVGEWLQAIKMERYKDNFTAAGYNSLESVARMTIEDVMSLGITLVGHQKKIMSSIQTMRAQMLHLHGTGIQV
# [7] = target: Ephrin type-A receptor 7 (Homo sapiens) (UniProt Q15375); conditions: at 10 µM
# [8] = target: T2, Ephrin type-A receptor 8 (Homo sapiens) (UniProt P29322); conditions: at 1 µM
# T2 sequence (whole entry): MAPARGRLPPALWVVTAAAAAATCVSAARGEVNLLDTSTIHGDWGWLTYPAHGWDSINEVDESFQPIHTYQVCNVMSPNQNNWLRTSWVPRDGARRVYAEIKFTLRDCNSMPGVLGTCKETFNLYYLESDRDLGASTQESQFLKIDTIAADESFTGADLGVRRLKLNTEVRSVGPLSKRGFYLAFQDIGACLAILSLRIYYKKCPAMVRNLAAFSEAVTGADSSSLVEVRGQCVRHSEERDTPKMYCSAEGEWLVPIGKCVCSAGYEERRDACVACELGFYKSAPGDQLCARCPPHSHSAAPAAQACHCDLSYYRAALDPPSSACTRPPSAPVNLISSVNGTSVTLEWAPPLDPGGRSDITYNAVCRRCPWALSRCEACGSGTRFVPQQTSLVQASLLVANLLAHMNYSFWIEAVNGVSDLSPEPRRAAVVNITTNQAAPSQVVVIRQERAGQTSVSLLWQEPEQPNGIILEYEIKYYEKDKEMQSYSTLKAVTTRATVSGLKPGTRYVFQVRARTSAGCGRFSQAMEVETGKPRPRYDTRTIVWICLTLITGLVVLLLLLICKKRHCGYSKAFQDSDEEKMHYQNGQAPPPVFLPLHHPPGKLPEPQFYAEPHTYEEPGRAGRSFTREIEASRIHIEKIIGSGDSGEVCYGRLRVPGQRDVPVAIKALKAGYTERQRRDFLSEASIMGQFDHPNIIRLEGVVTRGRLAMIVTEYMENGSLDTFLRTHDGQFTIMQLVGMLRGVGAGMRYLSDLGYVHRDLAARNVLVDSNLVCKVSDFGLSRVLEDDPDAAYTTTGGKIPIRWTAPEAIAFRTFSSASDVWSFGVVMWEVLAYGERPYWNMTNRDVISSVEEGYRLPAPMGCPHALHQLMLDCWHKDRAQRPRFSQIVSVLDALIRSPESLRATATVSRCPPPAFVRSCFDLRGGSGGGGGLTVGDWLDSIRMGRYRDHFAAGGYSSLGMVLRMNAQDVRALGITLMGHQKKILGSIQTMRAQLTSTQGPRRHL
# [9] = target: T2, Ephrin type-A receptor 8 (Homo sapiens); conditions: at 10 µM
# [10] = target: T3, Ephrin type-B receptor 1 (Homo sapiens) (UniProt P54762); conditions: at 1 µM
# T3 sequence (whole entry): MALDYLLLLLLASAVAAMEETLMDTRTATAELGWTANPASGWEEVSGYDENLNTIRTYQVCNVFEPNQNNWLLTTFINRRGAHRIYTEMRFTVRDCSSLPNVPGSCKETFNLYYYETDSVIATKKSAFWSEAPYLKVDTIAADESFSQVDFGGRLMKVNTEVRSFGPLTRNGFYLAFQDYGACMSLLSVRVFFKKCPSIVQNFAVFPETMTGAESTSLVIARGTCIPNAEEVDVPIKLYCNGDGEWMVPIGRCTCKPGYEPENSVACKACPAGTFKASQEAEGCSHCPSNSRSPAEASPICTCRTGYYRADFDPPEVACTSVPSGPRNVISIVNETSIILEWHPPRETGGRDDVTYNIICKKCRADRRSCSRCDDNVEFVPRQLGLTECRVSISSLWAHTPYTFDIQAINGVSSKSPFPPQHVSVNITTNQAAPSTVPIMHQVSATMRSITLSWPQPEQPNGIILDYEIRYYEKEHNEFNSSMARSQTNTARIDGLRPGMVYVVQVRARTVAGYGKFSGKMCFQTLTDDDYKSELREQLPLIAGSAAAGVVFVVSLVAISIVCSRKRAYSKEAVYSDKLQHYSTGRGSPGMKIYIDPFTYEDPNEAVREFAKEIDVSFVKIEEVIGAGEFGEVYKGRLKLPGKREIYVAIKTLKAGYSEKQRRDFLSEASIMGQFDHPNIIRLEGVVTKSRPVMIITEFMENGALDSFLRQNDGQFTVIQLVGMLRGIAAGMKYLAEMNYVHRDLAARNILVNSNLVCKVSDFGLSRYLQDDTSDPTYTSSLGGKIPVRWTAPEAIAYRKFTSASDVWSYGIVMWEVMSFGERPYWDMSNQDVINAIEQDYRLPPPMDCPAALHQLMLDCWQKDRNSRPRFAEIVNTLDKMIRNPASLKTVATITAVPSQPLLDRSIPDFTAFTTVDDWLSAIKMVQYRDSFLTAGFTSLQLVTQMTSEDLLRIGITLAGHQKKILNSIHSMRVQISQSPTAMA
structure (smiles),measurement,setting,value
CC#CC(=O)Nc1cc2c(Nc3ccc(F)c(Cl)c3)ncnc2cn1,residual activity,[1],92%
same,residual activity,[2],118%
same,residual activity,[3],91%
same,residual activity,[4],102%
same,residual activity,[5],97%
same,residual activity,[6],96%
same,residual activity,[7],91%
same,residual activity,[8],104%
same,residual activity,[9],93%
same,residual activity,[10],96%
